Laboratory results from PubChem BioAssay (NCATS).
Inconclusive results are not listed. Where a call stands in place of a potency, no number is given. The source made the active and inactive calls. Calls come from the whole dose curve; as a rule, active = well fitted inhibition curve with a large enough effect; inconclusive = small, poorly fitted or top-dose-only effect; inactive = flat fitted curve, though single readings scatter.

system: CP238; assay: qHTS profiling for inhibitors of Plasmodium falciparum proliferation (AID 504749); note: nearly all actives have a fitted effect of over 60% in size; settings: P. falciparum in erythrocytes, SYBR Green DNA, 72 h; series mostly up to 28.7 µM
Summary of the method: (§1)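 P. falciparum-infected erythrocytes (0.3% parasitemia, 2.5% hematocrit) incubated with compound 72 h at 37 C, 5% CO2. Parasite DNA detected by SYBR Green after lysis, overnight at room temperature; normalised to 0.29 uM artemisinin and DMSO.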

Row | SMILES | Potency
1 | COc1cc(S(C)=O)ccc1-c1nc2ncccc2[nH]1 (stereo not given) | inactive
2 | CCOc1ccc(S(=O)(=O)O)c2cccnc12 | inactive
3 | NC(=S)NS(=O)(=O)c1ccc(N)cc1 | inactive
4 | C[C@]12CC[C@@H]3c4ccc(OC(=O)c5ccccc5)cc4CC[C@H]3[C@@H]1CC[C@@H]2O | inactive
5 | CC(CCc1ccc(O)cc1)NCC(O)c1ccc(O)cc1 (stereo not given) | inactive
6 | FC(F)(F)C(F)(F)C(F)(F)C(F)(F)C(F)(F)C(F)(F)F | inactive
7 | CN(C)CCOc1ccc(/C(=C(/CCCl)c2ccccc2)c2ccccc2)cc1 | inactive
8 | CNC(=O)OCc1cccc(COC(=O)NC)n1 | inactive
9 | NCC[C@H](O)C(=O)N[C@@H]1C[C@H](N)[C@@H](O[C@H]2O[C@H](CN)[C@@H](O)[C@H](O)[C@H]2O)[C@H](O)[C@H]1O[C@H]1O[C@H](CO)[C@@H](O)[C@H](N)[C@H]1O | inactive
10 | NC(N)=O | inactive
11 | CC1CCCCN1CCCOC(=O)c1ccccc1 (stereo not given) | inactive
12 | COC(=O)CCC[N+](C)(C)C | inactive
13 | COC(=O)CC[C@H](N)C(=O)O | inactive
14 | O=C(OCc1ccccc1)c1ccc(O)cc1 | inactive
15 | CC(C)(CO)[C@@H](O)C(=O)NCCC(=O)NCCSSCCNC(=O)CCNC(=O)[C@H](O)C(C)(C)CO | inactive
16 | COC(=O)c1ccccc1O | inactive
17 | OC[C@H]1O[C@@](CO)(O[C@H]2O[C@H](CO)[C@@H](O)[C@H](O)[C@H]2O)[C@@H](O)[C@@H]1O | inactive
18 | Nc1nccs1 | inactive
19 | c1ccc2ccccc2c1 | inactive
20 | O=S(=O)(O)CCCS(=O)(=O)O | inactive

Row | SMILES | Potency
21 | O=C1c2ccccc2C(=O)c2c1ccc(O)c2O | inactive
22 | O=C(NNCNNC(=O)c1ccncc1)c1ccncc1 | inactive
23 | [O]=[Bi][O]C(=O)[O][Bi]=[O] | inactive
24 | C=CCN1CCCC1CNC(=O)c1cc(S(N)(=O)=O)cc(OC)c1OC (stereo not given) | inactive
25 | CC(C)[C@H](N)C(=O)OCC(CO)OCn1cnc2c(=O)[nH]c(N)nc21 (stereo not given in full) | inactive
26 | CCCCCCCCCCCCCCCCCC(=O)OC[C@@H](O)[C@H]1OC[C@H](O)[C@H]1O | inactive
27 | CC(=O)[C@H]1CC[C@H]2[C@@H]3C=CC4=CC(=O)CC[C@@]4(C)[C@H]3CC[C@]12C | inactive
28 | CCCC(=O)O | inactive
29 | CC1(C)S[C@@H]2[C@H](NC(=O)C3(N)CCCCC3)C(=O)N2[C@H]1C(=O)O | inactive
30 | CCCCCCCCCCCC(=O)OCC(O)CO (stereo not given) | inactive
31 | CCOc1ccc(NC(=S)Nc2ccc(OCC)cc2)cc1 | inactive
32 | C[C@H](CCC(=O)O)[C@H]1CC[C@H]2[C@@H]3CC[C@@H]4C[C@H](O)CC[C@]4(C)[C@H]3C[C@H](O)[C@]12C | inactive
33 | CC(C)(COP(=O)(O)OP(=O)(O)OC[C@H]1O[C@@H](n2cnc3c(N)ncnc32)[C@H](O)[C@@H]1OP(=O)(O)O)C(O)C(=O)NCCC(=O)NCCS (stereo not given in full) | inactive
34 | O=C(CCCCCCCCCCCCC1CCCC1)Nc1ccc(S(=O)(=O)c2ccc(NC(=O)CCCCCCCCCCCCC3CCCC3)cc2)cc1 | inactive
35 | Nc1nc(=O)n([C@@H]2CS[C@H](CO)O2)cc1F | inactive
36 | O=C(O)CCC/C=C\C[C@@H]1[C@@H](/C=C/[C@@H](O)COc2cccc(C(F)(F)F)c2)[C@H](O)C[C@@H]1O | inactive
37 | Cc1c(Cl)cccc1Nc1ncccc1C(=O)O | inactive
38 | CC(C)=CCC/C(C)=C/CC/C(C)=C/CC/C=C(\C)CC/C=C(\C)CCC=C(C)C | inactive
39 | CC(=O)Nc1ccc(OC(C)=O)cc1 | inactive
40 | CC(=O)N[C@@H]1C(O[C@H]2O[C@H](C(=O)O)C(O)[C@H](O)[C@H]2O)[C@H](O)[C@@H](CO)O[C@H]1O[C@@H]1C(C(=O)O)O[C@@H](O[C@H]2[C@H](O)[C@@H](CO)OC(O)[C@@H]2NC(C)=O)[C@H](O)[C@H]1O (stereo not given in full) | inactive

system: CP247; assay: as above; settings: P. falciparum in erythrocytes, SYBR Green DNA, 72 h; series mostly up to 28.7 µM
Summary of the method: as §1

Row | SMILES | Potency
41 | COc1cc(S(C)=O)ccc1-c1nc2ncccc2[nH]1 (stereo not given) | inactive
42 | CCOc1ccc(S(=O)(=O)O)c2cccnc12 | inactive
43 | NC(=S)NS(=O)(=O)c1ccc(N)cc1 | inactive
44 | C[C@]12CC[C@@H]3c4ccc(OC(=O)c5ccccc5)cc4CC[C@H]3[C@@H]1CC[C@@H]2O | inactive
45 | CC(CCc1ccc(O)cc1)NCC(O)c1ccc(O)cc1 (stereo not given) | inactive
46 | FC(F)(F)C(F)(F)C(F)(F)C(F)(F)C(F)(F)C(F)(F)F | inactive
47 | CN(C)CCOc1ccc(/C(=C(/CCCl)c2ccccc2)c2ccccc2)cc1 | inactive
48 | CNC(=O)OCc1cccc(COC(=O)NC)n1 | inactive
49 | NCC[C@H](O)C(=O)N[C@@H]1C[C@H](N)[C@@H](O[C@H]2O[C@H](CN)[C@@H](O)[C@H](O)[C@H]2O)[C@H](O)[C@H]1O[C@H]1O[C@H](CO)[C@@H](O)[C@H](N)[C@H]1O | inactive
50 | NC(N)=O | inactive
51 | CC1CCCCN1CCCOC(=O)c1ccccc1 (stereo not given) | inactive
52 | COC(=O)CCC[N+](C)(C)C | inactive
53 | COC(=O)CC[C@H](N)C(=O)O | inactive
54 | O=C(OCc1ccccc1)c1ccc(O)cc1 | inactive
55 | CC(C)(CO)[C@@H](O)C(=O)NCCC(=O)NCCSSCCNC(=O)CCNC(=O)[C@H](O)C(C)(C)CO | inactive
56 | COC(=O)c1ccccc1O | inactive
57 | OC[C@H]1O[C@@](CO)(O[C@H]2O[C@H](CO)[C@@H](O)[C@H](O)[C@H]2O)[C@@H](O)[C@@H]1O | inactive
58 | Nc1nccs1 | inactive
59 | c1ccc2ccccc2c1 | inactive
60 | O=S(=O)(O)CCCS(=O)(=O)O | inactive

Row | SMILES | Potency
61 | O=C1c2ccccc2C(=O)c2c1ccc(O)c2O | inactive
62 | O=C(NNCNNC(=O)c1ccncc1)c1ccncc1 | inactive
63 | [O]=[Bi][O]C(=O)[O][Bi]=[O] | inactive
64 | C=CCN1CCCC1CNC(=O)c1cc(S(N)(=O)=O)cc(OC)c1OC (stereo not given) | inactive
65 | CC(C)[C@H](N)C(=O)OCC(CO)OCn1cnc2c(=O)[nH]c(N)nc21 (stereo not given in full) | inactive
66 | CCCCCCCCCCCCCCCCCC(=O)OC[C@@H](O)[C@H]1OC[C@H](O)[C@H]1O | inactive
67 | CC(=O)[C@H]1CC[C@H]2[C@@H]3C=CC4=CC(=O)CC[C@@]4(C)[C@H]3CC[C@]12C | inactive
68 | CCCC(=O)O | inactive
69 | CC1(C)S[C@@H]2[C@H](NC(=O)C3(N)CCCCC3)C(=O)N2[C@H]1C(=O)O | inactive
70 | CCCCCCCCCCCC(=O)OCC(O)CO (stereo not given) | inactive
71 | CCOc1ccc(NC(=S)Nc2ccc(OCC)cc2)cc1 | inactive
72 | C[C@H](CCC(=O)O)[C@H]1CC[C@H]2[C@@H]3CC[C@@H]4C[C@H](O)CC[C@]4(C)[C@H]3C[C@H](O)[C@]12C | inactive
73 | CC(C)(COP(=O)(O)OP(=O)(O)OC[C@H]1O[C@@H](n2cnc3c(N)ncnc32)[C@H](O)[C@@H]1OP(=O)(O)O)C(O)C(=O)NCCC(=O)NCCS (stereo not given in full) | inactive
74 | O=C(CCCCCCCCCCCCC1CCCC1)Nc1ccc(S(=O)(=O)c2ccc(NC(=O)CCCCCCCCCCCCC3CCCC3)cc2)cc1 | inactive
75 | Nc1nc(=O)n([C@@H]2CS[C@H](CO)O2)cc1F | inactive
76 | O=C(O)CCC/C=C\C[C@@H]1[C@@H](/C=C/[C@@H](O)COc2cccc(C(F)(F)F)c2)[C@H](O)C[C@@H]1O | inactive
77 | Cc1c(Cl)cccc1Nc1ncccc1C(=O)O | inactive
78 | CC(C)=CCC/C(C)=C/CC/C(C)=C/CC/C=C(\C)CC/C=C(\C)CCC=C(C)C | inactive
79 | CC(=O)Nc1ccc(OC(C)=O)cc1 | inactive
80 | CC(=O)N[C@@H]1C(O[C@H]2O[C@H](C(=O)O)C(O)[C@H](O)[C@H]2O)[C@H](O)[C@@H](CO)O[C@H]1O[C@@H]1C(C(=O)O)O[C@@H](O[C@H]2[C@H](O)[C@@H](CO)OC(O)[C@@H]2NC(C)=O)[C@H](O)[C@H]1O (stereo not given in full) | inactive
